Screens as filed in PubChem BioAssay.
Shiga inhibitor – Shiga toxin inhibition; 290,000 tested, 9.2% active; AID 2315; inhibition, % at 38.7 µM; Vero cells, Shiga toxin protein synthesis inhibition reporter; in the data active = inhibition mostly above about 28%, no sharp cut-off; inactive = mostly below about 43%; note: 0% is about no effect
CHX counter – counter-screen for Shiga toxin inhibitors: cycloheximide protein synthesis inhibition. cell reporter, cycloheximide protein synthesis inhibition counterscreen. max response, %. 300,000 tested, 12% active; in the data active = max response mostly above about 13%, no sharp cut-off; inactive = mostly below about 14%; note: read at 38.3 µM for the half of the compounds with a filed dose; 0% is about no effect
Lassa entry inh – inhibitors of Lassa virus binding or cell entry; 300,000 tested, 1.2% active; Potency, µM (doses to about 37.9 µM), without a hit: top-dose activity change, negative = inhibition, actives largely listed as inhibitors; Lassa virus pseudotype entry inhibition, cell reporter; calls by dose curve; tested in HEK293 cells; note: potency is the fitted concentration of half-maximal effect; % is set by controls: 0 for no effect and ±100 for the full control effect; nearly all actives have a fitted effect of over 50% in size
AMA1-RON2 inh – inhibitors of Plasmodium falciparum AMA1-RON2 interaction; Potency, µM (series often up to 58.2 µM), for inactives: at the top dose activity change, negative = inhibition, hits mostly inhibitors; AlphaScreen AMA1-biotinylated RON2 peptide binding; AID 720542; 360,000 tested, 0.2% active; active = well fitted inhibition curve with a large enough effect; inconclusive = small, poorly fitted or top-dose-only effect; inactive = no such curve, though single readings can be large or run the other way;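 note: potency is the fitted concentration of half-maximal effect; 0% = vehicle wells and -100% = peptide control; nearly all actives have a fitted effect of over 45% in size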
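AMA1 (3D7) with his tag at 25 nM final met compounds first, then biotinylated RON2 peptide at 25 nM; detection used donor plus acceptor beads, 10 µg/mL apiece, read by AlphaScreen after 30 min at room temperature.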
MARV entry inh – blocks Marburg virus binding to or entry into cells. Marburg virus pseudotyped entry inhibition, cell reporter. Potency, µM (top dose mostly 37.8 µM), for the others: at the top dose activity change, negative = inhibition, usual class: inhibitors. 300,000 tested, 1.8% active. AID 540276; calls by dose curve; tested in HEK293 cells; note: potency is the fitted concentration of half-maximal effect; % is set by controls: 0 for no effect and ±100 for the full control effect
* marks the source's active call; other numbers are inactive results; ? = inconclusive; . = not tested or not shown; [ ] = remark or other dose. Shown is part of a subset that was picked to be rich in hits.

SMILES	Shiga inhibitor	CHX counter	Lassa entry inh	AMA1-RON2 inh	MARV entry inh
COc1ccc(NS(=O)(=O)c2ccc(C)c(C(=O)N(C)Cc3ccc(C)cc3)c2)cc1	.	.	11µM*	61%	?
Cc1ccc(C(=O)Nc2c(-c3ccccc3)nc3ccccn23)cc1C	.	.	-1%[46.1 µM]	.	8%[46.1 µM]
O=C(c1ccccc1)N(Cc1ccccc1)c1ccccn1	-5	-6	0%	0%	-7%
CCn1ccnc1CN(C)Cc1nc(-c2cccc(Cl)c2)no1	49	30*	.	1%	12%[46.1 µM]
Cn1c(=O)n(CC(=O)NCC2CCCO2)c(=O)c2c3c(sc21)CCCC3 (stereo not given)	-8	-2	.	0%	.
O=C(N/N=C/c1c(Cl)cccc1Cl)c1ccccc1F	46*	26*	?	-10%	?
CC(=O)Nc1ccc(Nc2cc(C)c3ccccc3n2)cc1	61	-3	.	5%	.
COc1ccc(Cc2nc3c([nH]2)c(=O)n(C)c(=O)n3C)cc1OC	.	.	11%[46.1 µM]	-11%	?
CN1CCc2c(sc(/N=C/c3cc(C(C)(C)C)ccc3O)c2C#N)C1	11	2	25%[46.1 µM]	-11%	9%[46.1 µM]
C/C(=N\NC(=O)c1nn(C)cc1Cl)c1ccncc1	46*	31*	8%	5%	8%
O=C(CNc1ccc(F)cc1)N/N=C/C1CC=CCC1 (stereo not given)	-8	3	-7%[46.1 µM]	64%	2%[46.1 µM]
N/C(=N/OC(=O)c1ccc(Cl)cc1)c1ncc([N+](=O)[O-])s1	66*	26*	.	-7%	.
CS(=O)(=O)CCNCc1ccc(-c2ccc3ncnc(Nc4ccc(OCc5cccc(F)c5)c(C(F)(F)F)c4)c3c2)o1	.	.	20µM*	.	.
CCSc1nsc(NC(=O)Nc2cccc(OC)c2)n1	.	29*	?	13%	11µM*
CCCCc1ccc(-c2nc(N)n[nH]2)cc1	78*	44*	-2%	12%	0%
COc1ccc(-c2cn3nc(SCC(=O)NCC4CCCO4)ccc3n2)cc1 (stereo not given)	61*	26*	.	9%	.
O=C(NC1CCCCC1)c1ccc([N+](=O)[O-])o1	72*	43*	?	10%	?
Cc1ccc(-n2ncc(N(C)C)c(Cl)c2=O)cc1	55*	29*	-26%	-6%	?
C[C@H]1[C@@H](c2ccccc2)Oc2c(Cl)cccc2S(=O)(=O)N1Cc1ccc(Cl)cc1	.	.	5%[46.1 µM]	.	.
CC(=O)c1ccc(NC(=S)NNC(=O)NC2CCCCC2)cc1	59	21*	5%	53%	?
Nc1nonc1-c1noc(-c2ccccc2)n1	57*	42*	37%[14.3 µM]	8%	?
CCOc1cc(/C=C2/SC(=S)N(Cc3ccccc3)C2=O)ccc1O	42*	16*	.	?	.
CN1CCN(c2ccc(NC(=O)c3cccc(OCc4ccccc4)c3)cc2)CC1	60*	23*	-17%	?	22µM*
O=C(Nc1ccc2[nH]c(=S)sc2c1)Nc1ccccc1F	70*	70*	.	82%	.
CCC(Sc1nc2ccccc2o1)C(=O)O (stereo not given)	30	15	11%[46.1 µM]	-3%	3%[46.1 µM]
SMILES	Shiga inhibitor	CHX counter	Lassa entry inh	AMA1-RON2 inh	MARV entry inh
Cc1nccn1CC(=O)N/N=C/c1ccccc1O	3	-1	-29%	55%	?
O=C(CSc1nnc(NC(=O)c2cccc(F)c2)s1)NCC1CCCO1 (stereo not given)	-6	17	2%	12%	?
COc1cc(-c2ncc3ccccn23)cc(OC)c1OC	-10	-1	?	15%	-12%
COc1cccc(CNC(=O)COCc2cc(-c3ccc4c(c3)OCO4)on2)c1	.	.	-28%[46.1 µM]	.	.
CCOc1ccc(CCNC(=O)c2cc3sc(Cl)cc3n2C)cc1OCC	26	19	3%	-15%	?
CCCN(CCC)C(=O)Cn1c(=O)n(-c2ccc(Cl)c(Cl)c2)c(=O)c2c(C)c(C(=O)N(C)C)sc21	.	.	15%[46.1 µM]	.	.
O=C(C1CCN(Cc2ccccc2)CC1)N1CCN(C/C=C/c2ccccc2)CC1	-8	-2	?	-19%[11.6 µM]	14µM*
CC1=NN(c2nc(-c3ccc(C)cc3)cs2)C(=O)C1N=Nc1ccc(C(N)=O)cc1 (stereo not given)	30	15*	4.6µM*	15%	6.5µM*
O=C(Nc1ccc(F)c(Cl)c1)N1CC=C(c2c[nH]c3ccccc23)CC1	.	.	-22%[46.1 µM]	.	.
CCC(O)c1cc2c(cc1NC(=O)c1cccc(Br)c1)OCCO2 (stereo not given)	.	.	0%[46.1 µM]	.	-18%[46.1 µM]
Cc1cc(N/N=C/c2cccc(Cl)c2)nc(-n2nc(C)cc2C)n1	2	-3	?	18%	?
